Laboratory results from PubChem BioAssay.
Results filed as inconclusive are left out. Calls of active or inactive are those of the source. Unless noted, the limit is not given here; nearly all actives have AC50 up to about 26 µM.

Key:
[1] = compounds altering circadian rhythm period length – cell-based, LOPAC library, luminescence reporter (AID 2774; call rule not given here;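 also: values are relative to mean of DMSO wells on each plate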); details: circadian reporter cells, at 7 µM, actives lie on both sides
[2] = test system: Aerobactin synthetase IucA (Klebsiella pneumoniae, hypervirulent); test: biochemical IucA inhibition screen of LOPAC library by absorbance (AID 1346212; call rule not given here;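 also: 100% = no compound wells and 0% = no enzyme wells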); details: IucA enzyme assay, absorbance (OD) readout; stronger effect = lower value;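 tested at 8 µM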
[3] = compounds altering viability of human ES cells (AID 493140; call rule not given here;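 also: cells exposed to compounds for four days before counting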); details: human embryonic stem cell survival screen; stronger effect = higher value
[4] = viability loss in pontine glioma line – cell-based, SU-DIPG-XVII, MIPE5.0, CellTiter-Glo, qHTS, dose response (AID 1347060); details: CellTiter-Glo ATP luminescence;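 as to AC50: cells exposed to compound for 48 hours before viability readout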
[5] = viability loss in pontine glioma line – cell-based, SU-DIPG-XIII, MIPE4.0, CellTiter-Glo, qHTS, dose response (AID 1347061; cut-off not given, nearly all actives have AC50 up to about 37 µM;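 also: cells exposed to compound for 48 hours before readout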); details: CellTiter-Glo ATP luminescence
[6] = viability loss in pontine glioma line – cell-based, JHH-DIPG-1, MIPE4.0, CellTiter-Glo, qHTS, dose response (AID 1347062; cut-off not given, nearly all actives have AC50 up to about 27 µM;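 as to AC50: cells exposed to compound for two days before readout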); details: JHH-DIPG-1 viability, CellTiter-Glo ATP luminescence
[7] = viability loss in pontine glioma line – cell-based, SU-DIPG-IV, MIPE4.0, CellTiter-Glo, qHTS, dose response (AID 1347063; cut-off not given, nearly all actives have AC50 up to about 30 µM;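 also: compound exposure lasted 48 hours before the viability readout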); details: CellTiter-Glo ATP luminescence
[8] = viability loss in pontine glioma line – cell-based, SU-DIPG-XXV, MIPE5.0, CellTiter-Glo, qHTS, dose response (AID 1347065); details: CellTiter-Glo ATP luminescence;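 also: cells exposed to compound for 48 hours before ATP readout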
[9] = growth inhibition of DIPG cells – cell-based, MIPE4.0 library, CellTiter-Glo luminescence, qHTS (AID 1347066; cut-off not given, nearly all actives have AC50 up to about 30 µM;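 also: cells exposed to compound for 48 hours before readout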); details: SU-DIPG-VI viability, CellTiter-Glo ATP luminescence
[10] = JHH-DIPG-1 glioma cell viability, MIPE5.0 library, CellTiter-Glo luminescence, qHTS (AID 1347067); details: JHH-DIPG-1 glioma viability, CellTiter-Glo ATP luminescence;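 also: cells exposed to compound for 48 hours before readout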
[11] = growth inhibition of DIPG cells – cell-based, MIPE5.0 library, qHTS (AID 1347068; cut-off not given, nearly all actives have IC50 up to about 30 µM;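 as to IC50: cells exposed to compound for 48 hours before viability readout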); details: SU-DIPG-XXV viability
[12] = test system: Hepatitis C virus NS3 helicase; test: blockers of NS3h binding to ssDNA – biochemical, fluorescence polarization, LOPAC1280 library, primary screen (AID 687035; in the data active = inhibition above about 37%); details: Purified HCV NS3 helicase, Cy5-dT15 ssDNA binding fluorescence polarization; stronger effect = higher value; concentration not given here
[13] = compounds altering Cy5-DNA-NS3h complex signal – biochemical, LOPAC1280, artefact control for HCV NS3 helicase inhibitor project (AID 687037; call rule not given here); details: Cy5-DNA-NS3h complex fluorescence interference counterscreen
[14] = viability loss in pontine glioma line – cell-based, SU-DIPG-XIII, MIPE5.0, CellTiter-Glo, qHTS, dose response (AID 1347064; cut-off not given, nearly all actives have AC50 up to about 23 µM;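 as to AC50: cells exposed to compound for 48 hours before the viability read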); details: CellTiter-Glo ATP luminescence
[15] = MELAS cybrid and Rieske KO viability enhancers – cell-based, MELAS cybrids, Rieske KO mouse fibroblasts, CellTiter-Glo, primary screen (AID 1508586;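 active = mean z-score across replicates of 1.96 or higher in either the MELAS or the Rieske mutant cell line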;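 also: z relative to plate mean and SD of compound and empty wells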); details: low glucose

CNC(=O)OCC[N+](C)(C)C
inactive: period change [1] -0.01 h | remaining activity [2] 109%

N#CC(C#N)=Cc1cc(O)c(O)c(O)c1
inactive: period change [1] -0.035 h | survival [3] 61.5 | remaining activity [2] 109%

C/C=C(\C)C(=O)N[C@@H](c1ccccc1)[C@@H](O)C(=O)O[C@H]1C[C@@]2(O)[C@@H](OC(=O)c3ccccc3)[C@@H]3[C@]4(OC(C)=O)CO[C@@H]4C[C@H](O)[C@@]3(C)C(=O)[C@H](OC(C)=O)C(=C1C)C2(C)C
inactive: outcome [5] | outcome [6] | outcome [7] | outcome [9]
active: AC50 [4] 13.2 nM | AC50 [8] 23.5 nM

O=C(O)C(=O)c1cn(Cc2ccccc2)c2ccc(-c3ccc(OC(F)(F)F)cc3)cc12
inactive: outcome [4] | outcome [5] | outcome [6] | outcome [7] | outcome [8] | outcome [9] | outcome [10] | outcome [11]

COc1ccc2c(c1)[C@@]13CCCC[C@H]1[C@@H](C2)NCC3
inactive: period change [1] -0.085 h | inhibition [12] -5% | fluorescence ratio (interference) [13] 1 | remaining activity [2] 108%

COC(=O)[C@]12CCC(C)(C)C[C@H]1[C@H]1C(=O)C=C3[C@@]4(C)C=C(C#N)C(=O)C(C)(C)[C@@H]4CC[C@@]3(C)[C@]1(C)CC2
active: AC50 [4] 3720 nM | AC50 [5] 2640 nM | AC50 [6] 590 nM | AC50 [7] 469 nM | AC50 [14] 3720 nM | AC50 [8] 2090 nM | AC50 [9] 743 nM | AC50 [10] 833 nM | IC50 [11] 10500 nM

CN[C@@H]1Cc2cccc3[nH]c(=O)n(c23)C1
inactive: outcome [4] | outcome [5] | outcome [6] | outcome [14] | outcome [8] | outcome [9] | outcome [10] | outcome [11]

O=C(O)c1cc[c]([Hg][Cl])cc1
active: remaining activity [2] -1.2%
inactive: period change [1] 0.155 h | inhibition [12] -5% | fluorescence ratio (interference) [13] 1

C[C@]12COC(=O)C[C@@H]1CC[C@@H]1[C@@H]2CC[C@@]2(C)[C@H]1CC[C@]2(C)O
inactive: outcome [4] | outcome [5] | outcome [6] | outcome [7] | outcome [14] | outcome [9] | outcome [10] | outcome [11] | z-score ([15]; MELAS cybrid survival, CellTiter-Glo 48 h, stronger effect = higher value) 0.293
0.228: z-score ([15]; Rieske KO mouse fibroblast survival, CellTiter-Glo 72 h)

N=C1NC(=O)N2CC12 (stereo not given)
inactive: outcome [4] | outcome [5] | outcome [14] | outcome [8] | outcome [10] | outcome [11]
active: AC50 [6] 2090 nM

COC12C(COC(N)=O)C3=C(C(=O)C(C)=C(N)C3=O)N1CC1C2N1C (stereo not given)
active: AC50 [4] 1480 nM

CCN(CCCl)Cc1ccccc1Br
inactive: period change [1] -0.02 h | inhibition [12] -2% | fluorescence ratio (interference) [13] 1 | remaining activity [2] 111%

Cc1ccccn1.[Cl][Pt][Cl].[NH2-]
inactive: outcome [4] | outcome [5] | outcome [8] | outcome [11]
